# PubChem BioAssay (NCATS)
# Results filed as inconclusive are left out. Entries that show only a call come without a potency. Values without a mark were called inactive. Active and inactive are the calls of the source. Calls come from the whole dose curve; as a rule, active = well fitted curve in the direction sought with a large enough effect; inconclusive = small, poorly fitted or top-dose-only effect, or another doubt; inactive = no such curve, though single readings can be large; an effect the other way counts as inactive or inconclusive.
# Assays:
# [1] = molecular target: Cellular tumor antigen p53 (Homo sapiens) (UniProt P04637); assay: Primary qHTS for small molecule compounds that upregulate eGFP-tagged delta133p53alpha (in N-terminal) cells. (AID 2060322); conditions: NCI-H358 eGFP-delta133p53alpha fluorescence, 24 h; activation: active compounds read high; note: nearly all actives have a fitted effect of over 75% in size; note: potency is the fitted concentration of half-maximal effect;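 for activation: cells pre-induced with doxycycline then dosed without doxycycline; series mostly up to about 56 µM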
# Sequence of Cellular tumor antigen p53 (Homo sapiens) (P04637 whole entry, looked up): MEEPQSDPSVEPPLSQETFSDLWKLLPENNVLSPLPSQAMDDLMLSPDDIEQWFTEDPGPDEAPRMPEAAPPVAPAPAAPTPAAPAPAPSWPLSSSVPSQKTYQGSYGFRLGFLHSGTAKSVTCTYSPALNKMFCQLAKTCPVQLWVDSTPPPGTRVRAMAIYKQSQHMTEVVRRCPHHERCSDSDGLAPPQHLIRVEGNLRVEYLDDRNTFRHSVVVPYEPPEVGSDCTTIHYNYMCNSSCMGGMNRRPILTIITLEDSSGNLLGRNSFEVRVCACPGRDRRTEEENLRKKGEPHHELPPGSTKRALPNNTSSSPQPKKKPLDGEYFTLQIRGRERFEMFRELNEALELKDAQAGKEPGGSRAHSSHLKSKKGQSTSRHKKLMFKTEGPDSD
# Summary of the method: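 NCI-H358 cells pre-induced 24 h with 10 ng/ml doxycycline for eGFP-delta133p53alpha, plated dox-free and exposed 24 h at 37C to titrated compounds. Fixed, Hoechst-stained; gated GFP peak intensity by laser scanning cytometry, normalized to DMSO (0%) and 57.5 uM 5-azacytidine (100%).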
# [2] = molecular target: Aldehyde dehydrogenase, mitochondrial (Homo sapiens) (UniProt P05091); assay: qHTS for Inhibitors of the Aldehyde Dehydrogenase Family (ALDH2) Primary screen (AID 2061308); note: nearly all actives have a fitted effect of over 55% in size
# [3] = molecular target: Retinaldehyde dehydrogenase 3 (Homo sapiens) (UniProt P47895); assay: qHTS for Inhibitors of the Aldehyde Dehydrogenase Family (ALDH1A3) Primary screen (AID 2061315)
Compound,activation [1] [%],Potency [2],Potency [3],"activity change, negative = inhibition [2]","activity change, negative = inhibition [3]",Potency [1]
C[C@@]12C[C@]3(O)O[C@H](O1)[C@]1(COC(=O)c4ccccc4)[C@H]3C[C@@]12O[C@@H]1O[C@H](CO)[C@@H](O)[C@H](O)[C@H]1O,25,inactive,inactive,,,
C/C=C/C[C@@H](C)[C@@H](O)[C@H]1C(=O)N[C@@H](CC)C(=O)N(C)CC(=O)N(C)[C@@H](CC(C)C)C(=O)N[C@@H](C(C)C)C(=O)N(C)[C@@H](CC(C)C)C(=O)N[C@@H](C)C(=O)N[C@H](C)C(=O)N(C)[C@@H](CC(C)C)C(=O)N(C)[C@@H](CC(C)C)C(=O)N(C)[C@H](C(C)C)C(=O)N1C,11.5,inactive,inactive,,,
C=C(C)C1CC2(CO)C(=CC1=O)CCC(O)C2C (stereo unspecified),-4.58,inactive,inactive,,,
O=C(C[C@@H]1C(C(=O)O)=CO[C@@H](O[C@@H]2O[C@H](CO)[C@@H](O)[C@H](O)[C@H]2O)/C1=C\CO)OCCc1ccc(O)c(O)c1,-14.3,inactive,inactive,,,
CC(=O)[C@@H]1C[C@H](C(C)(C)O[C@@H]2O[C@H](CO)[C@@H](O)[C@H](O)[C@H]2O)CC[C@@]2(CO)OC(=O)C[C@@H]12,-6.11,inactive,inactive,,,
O=C(O)/C=C/c1ccc(O)c(O[C@@H]2O[C@H](CO)[C@@H](O)[C@H](O)[C@H]2O)c1,16,inactive,inactive,,,
CC(=O)OC/C(=C/C(=O)O)CC[C@@H]1C(C=O)=CC[C@@H]2C(C)(C)CCC[C@@]12C,-32.8,inactive,inactive,,,
CC(=O)O[C@@H]1CC2C(/C=C(\C)C(=O)[C@@]3(O)C[C@@H](C)[C@H](OC(=O)c4ccccc4)C3/C=C/1C)C2(C)C (stereo partly specified),-10.7,inactive,inactive,,,
C/C(=C\CCC(C)CCO)C(=O)OC1(C)CCC2C(C(=O)O)=COC(OC3OC(CO)C(O)C(O)C3O)C21 (stereo unspecified),4.58,inactive,inactive,,,
CCC(C)C(=O)OC1CC(O)C23C4OCC5(C(O)CC2C1(C)C(O)O4)C3C(=O)C(O)C1(C)C(O)(c2ccoc2)CC2OC251 (stereo unspecified),5.34,inactive,inactive,,,
COc1cccc(CN(C(=O)CC(C)(C)C)[C@H]2C[C@H](C(=O)N3CCNCC3)N(Cc3ccc4c(c3)OCO4)C2)c1,1,inactive,inactive,,,
CC(=O)C12OC(C)(C)OC1CC1C3CCC4=CC(=O)C=CC4(C)C3(F)C(O)CC12C (stereo unspecified),-9.67,inactive,inactive,,,
CC1(CO)CC2C(O)C(=O)C3(CO)CC3(C)C2C1 (stereo unspecified),-2.29,inactive,inactive,,,
CC1OC(O[C@H]2CC[C@@]3(C)C(CC[C@]4(C)C3CC=C3C5CC(C)(C)CC[C@]5(C(=O)OC5OC(CO)C(OC6OC(COC7OCC(O)C(O)C7O)C(O)C(O)C6O)C(O)C5O)CC[C@]34C)C2(C)C)C(O)C(O)C1OC1OCC(OC2OCC(O)C(O)C2O)C(O)C1O (stereo partly specified),-15.3,,,-20.7% [at 11.2 µM],10.3% [at 11.2 µM],
Nc1c(NC/C=C\COc2cc(CN3CCCCC3)ccn2)c(=O)c1=O,-10.3,inactive,inactive,,,
COc1c(C)c(OCC=C(C)C)cc2c1COC2=O,-0.763,inactive,inactive,,,
COc1c(-c2ccc(O)cc2)cc(OC)c2c1oc1cc(O)c(OC3OC(CO)C(O)C3O)cc12 (stereo unspecified),1.79,inactive,inactive,,,
CCN(CC)c1ccc2c(O)c(C=Nc3ccc(CC(=O)O)c(-c4c5c(nc6ccccc46)CCC(C(=O)NN)C5)c3)c(=O)oc2c1 (stereo unspecified),,inactive,inactive,,,5.36 µM (active)
C[C@@H]1C[C@H]2O[C@@H]2/C=C\C=C\C(=O)Cc2c(Cl)c(O)cc(O)c2C(=O)O1,,inactive,inactive,,,4.53 µM (active)
C[C@@H](NC(=O)c1ccc(C#Cc2cccc(F)c2)cn1)C(C)(C)O,-4.33,inactive,inactive,,,
CO[C@H]1/C=C/C=C/C=C/C[C@H](OC(=O)[C@@H](C)NC(=O)C2CCCCC2)[C@H](C)[C@@H](O)/C(C)=C/CCc2cc(O)cc(c2)NC(=O)C1,,inactive,inactive,,,2.81 µM (active)
CC1(O)CC(O)C2C(C(=O)O)=COC(OC3OC(CO)C(O)C(O)C3OC(=O)/C=C/c3ccc(O)cc3)C21 (stereo unspecified),-15.3,inactive,inactive,,,
